# Reference: PubChem BioAssay (EPA / NIEHS)
# Results filed as inconclusive are left out. Calls of active or inactive are those of the source. The calls were made as follows: active = hit-call score of the fitted dose curve at least 0.9, where 1 is the maximum; inconclusive = response in the unintended direction; inactive = score below 0.9.
# How the values were obtained:
# [1] = molecular target: sheep Cyclooxygenase-1 (Cox1), PTGS1 (gene 443551) (UniProt P05979); assay: NVS_ENZ_oCOX1: NovaScreen (NVS) Enzymatic Assay for sheep Cyclooxygenase-1 (Cox1) (AID 2283239);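 also: actives reduce cyclooxygenase activity so potencies are for inhibitors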
# Chain of sheep Cyclooxygenase-1 (Cox1), PTGS1 (gene 443551) (P05979 whole entry, looked up): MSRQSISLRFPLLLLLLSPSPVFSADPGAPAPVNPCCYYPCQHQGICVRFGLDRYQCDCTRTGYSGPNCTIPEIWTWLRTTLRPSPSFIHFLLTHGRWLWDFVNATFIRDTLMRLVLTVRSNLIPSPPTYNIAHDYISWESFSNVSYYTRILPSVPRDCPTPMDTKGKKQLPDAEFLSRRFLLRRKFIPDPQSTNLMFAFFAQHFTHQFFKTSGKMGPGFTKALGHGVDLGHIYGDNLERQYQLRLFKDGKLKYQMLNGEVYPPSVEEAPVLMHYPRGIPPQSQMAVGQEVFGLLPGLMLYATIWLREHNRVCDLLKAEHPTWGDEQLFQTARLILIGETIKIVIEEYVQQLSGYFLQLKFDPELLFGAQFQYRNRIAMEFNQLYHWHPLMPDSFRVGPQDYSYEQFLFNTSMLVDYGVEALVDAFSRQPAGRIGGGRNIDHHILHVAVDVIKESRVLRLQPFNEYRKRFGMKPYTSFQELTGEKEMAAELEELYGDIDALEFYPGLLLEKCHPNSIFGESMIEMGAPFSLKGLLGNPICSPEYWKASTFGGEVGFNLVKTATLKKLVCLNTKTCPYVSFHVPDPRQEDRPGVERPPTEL
# How it was run: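 Ovine seminal vesicle extract; absorbance (colorimetric) enzyme read-out at 0.66 h post-dose. Primary: single conc 25 uM, duplicate. Follow-up: concentration series on actives. Activity = signal loss vs DMSO baseline.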
# [2] = molecular target: human Sirtuin 3 (SIRT3), SIRT3 (gene 23410) (UniProt Q9NTG7); assay: NVS_ENZ_hSIRT3: NovaScreen (NVS) Enzymatic Assay for human Sirtuin 3 (SIRT3) (AID 2283222)
# Chain of human Sirtuin 3 (SIRT3), SIRT3 (gene 23410) (Q9NTG7 whole entry, looked up): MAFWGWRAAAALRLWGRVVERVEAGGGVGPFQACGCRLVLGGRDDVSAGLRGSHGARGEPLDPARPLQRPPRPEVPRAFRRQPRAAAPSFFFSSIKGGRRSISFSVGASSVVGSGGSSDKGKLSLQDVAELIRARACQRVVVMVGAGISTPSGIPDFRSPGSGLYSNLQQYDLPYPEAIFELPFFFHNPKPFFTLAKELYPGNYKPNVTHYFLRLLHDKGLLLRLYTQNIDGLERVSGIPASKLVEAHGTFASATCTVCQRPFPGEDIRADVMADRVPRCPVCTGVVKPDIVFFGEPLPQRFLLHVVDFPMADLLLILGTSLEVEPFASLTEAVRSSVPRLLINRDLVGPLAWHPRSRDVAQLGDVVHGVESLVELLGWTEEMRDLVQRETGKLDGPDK
# How it was run: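 Cell-free enzyme assay with recombinant protein and fluorescent substrate, product separated by electrophoretic mobility shift; read 1 hour after dosing. Screened in duplicate at 25 uM, then singleton concentration-response up to 50 uM; loss of signal versus DMSO.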
# [3] = molecular target: rabbit Imidazoline 2 Central (I2C), CKB (gene 100009085) (UniProt P00567); assay: NVS_ENZ_rabI2C: NovaScreen (NVS) Enzymatic Assay for rabbit Imidazoline 2 Central (I2C) (AID 2283228)
# Chain of rabbit Imidazoline 2 Central (I2C), CKB (gene 100009085) (P00567 whole entry, looked up): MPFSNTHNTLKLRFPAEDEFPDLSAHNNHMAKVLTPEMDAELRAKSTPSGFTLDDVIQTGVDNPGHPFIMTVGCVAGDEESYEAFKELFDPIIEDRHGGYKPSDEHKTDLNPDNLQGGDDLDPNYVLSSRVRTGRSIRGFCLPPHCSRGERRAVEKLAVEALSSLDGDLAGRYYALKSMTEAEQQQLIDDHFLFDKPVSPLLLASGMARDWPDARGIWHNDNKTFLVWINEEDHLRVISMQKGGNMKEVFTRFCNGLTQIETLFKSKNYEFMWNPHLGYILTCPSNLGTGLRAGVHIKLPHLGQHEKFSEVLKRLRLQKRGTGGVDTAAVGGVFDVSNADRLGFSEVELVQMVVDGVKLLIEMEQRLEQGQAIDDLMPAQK
# How it was run: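 Rabbit brain membranes, cell-free; readout by filter-based scintillation counting 1.5 hours after dosing, loss of signal vs DMSO. Initial duplicate test at 25 uM, then concentration-response with 50 uM top concentration.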
# [4] = molecular target: bovine Dopamine Receptor (DR), Non-selective Binding, DRD1 (gene 281125) (UniProt Q95136); assay: NVS_GPCR_bDR_NonSelective: NovaScreen (NVS) G Protein-Coupled Receptor Assay for bovine Dopamine Receptor (DR), Non-selective Binding (AID 2283241)
# Chain of bovine Dopamine Receptor (DR), Non-selective Binding, DRD1 (gene 281125) (Q95136 whole entry, looked up): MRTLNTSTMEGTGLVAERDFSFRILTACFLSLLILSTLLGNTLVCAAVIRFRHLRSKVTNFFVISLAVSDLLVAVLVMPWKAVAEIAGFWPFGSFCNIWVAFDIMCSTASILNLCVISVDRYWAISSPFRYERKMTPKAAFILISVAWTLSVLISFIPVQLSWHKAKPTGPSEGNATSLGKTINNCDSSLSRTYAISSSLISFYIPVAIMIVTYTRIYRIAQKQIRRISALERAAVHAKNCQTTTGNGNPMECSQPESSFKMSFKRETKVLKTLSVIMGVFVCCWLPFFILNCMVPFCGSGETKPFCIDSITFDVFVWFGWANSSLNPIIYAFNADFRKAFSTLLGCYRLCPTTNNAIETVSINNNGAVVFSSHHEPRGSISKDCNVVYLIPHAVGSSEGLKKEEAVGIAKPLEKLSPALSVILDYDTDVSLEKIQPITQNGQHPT
# How it was run: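 Bovine striatal membranes; radioligand displacement read by filtration and scintillation counting 1 h after dosing, loss of signal vs DMSO. Screened in duplicate at 25 uM, then concentration-response for hits.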
# [5] = NVS_GPCR_bNPY_NonSelective: NovaScreen (NVS) G Protein-Coupled Receptor Assay for bovine Neuropeptide Y (NPY) Receptor, Non-selective Binding (AID 2283245)
# How it was run: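 Bovine hippocampal membranes incubated 1 hour with radioligand and test chemical. Bound ligand measured by filter-based scintillation counting. Single-concentration screen at 25 uM in duplicate, then concentration-response up to 50 uM.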
# [6] = system: guinea pig Muscarinic, Peripheral (Mperiperal) Receptor, Non-selective Binding, gene 100379235; assay: NVS_GPCR_gMPeripheral_NonSelective: NovaScreen (NVS) G Protein-Coupled Receptor Assay for guinea pig Muscarinic, Peripheral (Mperiperal) Receptor, Non-selective Binding (AID 2283250)
# How it was run: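 Guinea pig bladder membranes, radioligand binding read 1 h after dosing by filter scintillation counting; loss of signal vs DMSO. Primary duplicate screen at 25 uM, then concentration-response up to 50 uM.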
# [7] = molecular target: human Serotonin, 5-Hydroxytryptamine Receptor 5A (5HT5A), HTR5A (gene 3361) (UniProt P47898); assay: NVS_GPCR_h5HT5A: NovaScreen (NVS) G Protein-Coupled Receptor Assay for human Serotonin, 5-Hydroxytryptamine Receptor 5A (5HT5A) (AID 2283251)
# Chain of human Serotonin, 5-Hydroxytryptamine Receptor 5A (5HT5A), HTR5A (gene 3361) (P47898 whole entry, looked up): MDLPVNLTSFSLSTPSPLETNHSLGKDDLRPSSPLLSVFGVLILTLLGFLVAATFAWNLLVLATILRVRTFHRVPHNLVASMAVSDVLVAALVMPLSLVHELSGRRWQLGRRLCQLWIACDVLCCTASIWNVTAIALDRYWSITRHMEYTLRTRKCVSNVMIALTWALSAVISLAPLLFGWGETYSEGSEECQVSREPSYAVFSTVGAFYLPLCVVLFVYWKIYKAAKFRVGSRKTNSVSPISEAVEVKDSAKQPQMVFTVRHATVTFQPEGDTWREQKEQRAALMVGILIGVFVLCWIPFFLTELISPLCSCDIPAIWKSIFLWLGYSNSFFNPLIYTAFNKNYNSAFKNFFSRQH
# How it was run: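 Cell-free radioligand displacement binding on HEK293-derived membrane protein, 1 h incubation, filter-based scintillation counting. Primary screen in duplicate at 25 uM, actives followed in concentration series; loss of signal fitted versus DMSO.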
# [8] = molecular target: guinea pig Opioid, Kappa 1 Receptor (OpiateK), OPRK1 (gene 100135587) (UniProt P41144); assay: NVS_GPCR_gOpiateK: NovaScreen (NVS) G Protein-Coupled Receptor Assay for guinea pig Opioid, Kappa 1 Receptor (OpiateK) (AID 2283252);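 also: radioligand displacement from kappa opioid receptor in guinea pig cerebellar membranes; active means reduced radioligand binding relative to DMSO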
# Chain of guinea pig Opioid, Kappa 1 Receptor (OpiateK), OPRK1 (gene 100135587) (P41144 whole entry, looked up): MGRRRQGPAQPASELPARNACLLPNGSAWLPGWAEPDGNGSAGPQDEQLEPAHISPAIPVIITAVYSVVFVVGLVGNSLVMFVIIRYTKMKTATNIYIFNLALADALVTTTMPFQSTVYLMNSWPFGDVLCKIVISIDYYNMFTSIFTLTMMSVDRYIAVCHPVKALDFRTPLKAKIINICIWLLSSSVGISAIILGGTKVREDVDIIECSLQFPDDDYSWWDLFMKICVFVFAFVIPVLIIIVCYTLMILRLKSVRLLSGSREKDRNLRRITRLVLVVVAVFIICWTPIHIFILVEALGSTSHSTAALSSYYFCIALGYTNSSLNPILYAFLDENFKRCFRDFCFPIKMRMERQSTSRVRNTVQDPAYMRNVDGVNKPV
# How it was run: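 Signal is scintillation counts of filter-trapped radioligand bound to guinea pig cerebellar membrane receptor, measured 2 hours post-dosing. Activity is loss of binding versus DMSO, first at 25 uM in duplicate, then as concentration series for actives.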
# [9] = molecular target: human Serotonin, 5-Hydroxytryptamine Receptor 6 (5HT6), HTR6 (gene 3362) (UniProt P50406); assay: NVS_GPCR_h5HT6: NovaScreen (NVS) G Protein-Coupled Receptor Assay for human Serotonin, 5-Hydroxytryptamine Receptor 6 (5HT6) (AID 2283253)
# Chain of human Serotonin, 5-Hydroxytryptamine Receptor 6 (5HT6), HTR6 (gene 3362) (P50406 whole entry, looked up): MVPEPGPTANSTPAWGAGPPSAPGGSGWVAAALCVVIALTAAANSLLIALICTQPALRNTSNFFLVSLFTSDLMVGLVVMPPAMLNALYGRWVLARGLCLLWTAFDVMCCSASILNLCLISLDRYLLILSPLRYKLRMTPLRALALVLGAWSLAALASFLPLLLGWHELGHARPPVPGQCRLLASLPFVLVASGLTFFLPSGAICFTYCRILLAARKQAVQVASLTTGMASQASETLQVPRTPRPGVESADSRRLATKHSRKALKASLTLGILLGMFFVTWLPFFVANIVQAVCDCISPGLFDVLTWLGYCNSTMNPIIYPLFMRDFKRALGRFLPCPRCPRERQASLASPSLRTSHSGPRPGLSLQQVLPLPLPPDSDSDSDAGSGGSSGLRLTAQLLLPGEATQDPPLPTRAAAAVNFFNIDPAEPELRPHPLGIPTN
# How it was run: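 Radioligand binding to 5HT6 in HEK293-derived membranes, cell-free, 1 h after dosing; bound ligand measured by filter-based scintillation counting. Primary screen in duplicate at 25 uM; actives retested in concentration series.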
# [10] = molecular target: human Serotonin, 5-Hydroxytryptamine Receptor 7 (5HT7), HTR7 (gene 3363) (UniProt P34969); assay: NVS_GPCR_h5HT7: NovaScreen (NVS) G Protein-Coupled Receptor Assay for human Serotonin, 5-Hydroxytryptamine Receptor 7 (5HT7) (AID 2283255);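 also: hits reduce specific radioligand binding relative to DMSO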
# How it was run: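 Radioligand displacement on membranes from CHO cells expressing human 5HT7, 1 h incubation, filter-based scintillation counting. Primary screen used a single 25 uM concentration in duplicate; actives were followed up in concentration series.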
# [11] = molecular target: human Adrenergic, Alpha 2c Receptor (Adra2C), ADRA2C (gene 152) (UniProt P18825); assay: NVS_GPCR_hAdra2C: NovaScreen (NVS) G Protein-Coupled Receptor Assay for human Adrenergic, Alpha 2c Receptor (Adra2C) (AID 2283259)
# Chain of human Adrenergic, Alpha 2c Receptor (Adra2C), ADRA2C (gene 152) (P18825 whole entry, looked up): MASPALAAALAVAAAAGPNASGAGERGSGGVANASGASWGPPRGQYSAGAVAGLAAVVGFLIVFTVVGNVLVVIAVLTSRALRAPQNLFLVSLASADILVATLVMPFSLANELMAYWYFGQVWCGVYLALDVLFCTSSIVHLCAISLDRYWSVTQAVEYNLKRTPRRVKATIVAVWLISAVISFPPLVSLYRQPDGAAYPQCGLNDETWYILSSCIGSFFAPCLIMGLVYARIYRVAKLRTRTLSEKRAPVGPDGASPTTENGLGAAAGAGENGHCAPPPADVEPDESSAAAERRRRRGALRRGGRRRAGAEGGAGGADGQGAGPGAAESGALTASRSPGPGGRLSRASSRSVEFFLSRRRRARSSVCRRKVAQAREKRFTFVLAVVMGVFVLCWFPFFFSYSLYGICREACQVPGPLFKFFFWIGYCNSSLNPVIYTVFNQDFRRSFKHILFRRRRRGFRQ
# How it was run: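 Radioligand binding on Sf9-expressed receptor membranes, 1 h after chemical dosing, filter-based scintillation read-out. Loss of binding fitted positively versus DMSO; primary duplicate screen at 25 uM, actives retested in concentration series.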
# [12] = molecular target: human Sirtuin 1 (SIRT1), SIRT1 (gene 23411) (UniProt Q96EB6); assay: NVS_ENZ_hSIRT1: NovaScreen (NVS) Enzymatic Assay for human Sirtuin 1 (SIRT1) (AID 2283219)
# How it was run: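 Cell-free recombinant SIRT1 with a fluorescent substrate; substrate and product separated by electrophoretic mobility shift and read by fluorescence intensity, 1 h after dosing. Primary screen at 25 uM in duplicate; hits re-run in concentration-response up to 50 uM, relative to DMSO.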
# [13] = molecular target: human Tropomyosin Receptor Kinase A (TRKA), NTRK1 (gene 4914) (UniProt P04629); assay: NVS_ENZ_hTrkA: NovaScreen (NVS) Enzymatic Assay for human Tropomyosin Receptor Kinase A (TRKA) (AID 2283224)
# How it was run: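 Recombinant human TrkA activity read after 1 h by fluorescence with electrophoretic mobility shift separating substrate and product. Primary screen in duplicate at 25 uM; actives were rerun in concentration-response up to 50 uM. Loss of signal versus DMSO.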
# [14] = molecular target: human Vascular Endothelial Growth Factor Receptor 2 (VEGFR2), KDR (gene 3791) (UniProt P35968); assay: NVS_ENZ_hVEGFR2: NovaScreen (NVS) Enzymatic Assay for human Vascular Endothelial Growth Factor Receptor 2 (VEGFR2) (AID 2283230)
# How it was run: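 Cell-free recombinant VEGFR2 kinase, fluorescent substrate with electrophoretic mobility-shift separation; read 1 h after dosing. Screened at 25 uM in duplicate, hits to concentration-response up to 50 uM; loss-of-signal versus DMSO.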
# [15] = molecular target: human Adenosine A1 Receptor (AdoRA1), ADORA1 (gene 134) (UniProt P30542); assay: NVS_GPCR_hAdoRA1: NovaScreen (NVS) G Protein-Coupled Receptor Assay for human Adenosine A1 Receptor (AdoRA1) (AID 2283254)
# Chain of human Adenosine A1 Receptor (AdoRA1), ADORA1 (gene 134) (P30542 whole entry, looked up): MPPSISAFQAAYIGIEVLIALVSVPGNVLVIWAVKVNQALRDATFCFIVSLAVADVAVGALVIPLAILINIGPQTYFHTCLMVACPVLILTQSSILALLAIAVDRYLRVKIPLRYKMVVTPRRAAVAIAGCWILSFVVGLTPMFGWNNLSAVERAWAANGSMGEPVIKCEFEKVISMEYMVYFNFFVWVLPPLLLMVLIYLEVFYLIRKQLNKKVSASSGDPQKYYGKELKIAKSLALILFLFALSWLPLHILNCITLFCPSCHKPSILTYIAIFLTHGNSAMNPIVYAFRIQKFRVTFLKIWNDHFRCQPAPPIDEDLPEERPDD
# How it was run: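 Membranes from human cortical tissue were incubated with radioligand and test chemical for 1 hour, then filtered and counted. Activity was taken as signal loss relative to DMSO, screened at 25 uM in duplicate before concentration-response follow-up.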
# [16] = molecular target: human Adenosine A2a Receptor (AdoRA2a), ADORA2A (gene 135) (UniProt P29274); assay: NVS_GPCR_hAdoRA2a: NovaScreen (NVS) G Protein-Coupled Receptor Assay for human Adenosine A2a Receptor (AdoRA2a) (AID 2283256)
# Chain of human Adenosine A2a Receptor (AdoRA2a), ADORA2A (gene 135) (P29274 whole entry, looked up): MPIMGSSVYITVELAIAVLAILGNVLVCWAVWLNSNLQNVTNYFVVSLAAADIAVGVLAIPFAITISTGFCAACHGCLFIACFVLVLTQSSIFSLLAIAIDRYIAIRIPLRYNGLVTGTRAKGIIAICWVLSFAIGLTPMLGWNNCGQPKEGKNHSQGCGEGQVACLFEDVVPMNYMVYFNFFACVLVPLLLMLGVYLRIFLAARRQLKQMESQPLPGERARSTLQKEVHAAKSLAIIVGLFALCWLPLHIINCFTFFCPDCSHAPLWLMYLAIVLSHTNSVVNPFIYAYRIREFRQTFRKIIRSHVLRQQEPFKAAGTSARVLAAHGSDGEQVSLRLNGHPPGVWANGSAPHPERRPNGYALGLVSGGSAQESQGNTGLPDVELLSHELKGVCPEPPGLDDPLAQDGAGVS
# How it was run: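 Cell-free radioligand binding on membranes from HEK293 expressing the receptor; competitive displacement read 1.5 h after dosing by filter-based scintillation counting. Primary screen in duplicate at 25 uM; actives followed in concentration series, with DMSO as baseline.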
# [17] = molecular target: human Adrenergic, Alpha 2A Receptor (Adra2A), ADRA2A (gene 150) (UniProt P08913); assay: NVS_GPCR_hAdra2A: NovaScreen (NVS) G Protein-Coupled Receptor Assay for human Adrenergic, Alpha 2A Receptor (Adra2A) (AID 2283257)
# How it was run: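 Radioligand filter-binding was run on HT29-derived membranes, cell-free, read by scintillation counting 1 h after dosing. Primary screening was in duplicate at 25 uM, with concentration series in follow-up. Loss of signal versus DMSO indicates displacement.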
# [18] = molecular target: human Adrenergic, Beta 1 Receptor (Adrb1), ADRB1 (gene 153) (UniProt P08588); assay: NVS_GPCR_hAdrb1: NovaScreen (NVS) G Protein-Coupled Receptor Assay for human Adrenergic, Beta 1 Receptor (Adrb1) (AID 2283258)
# How it was run: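 Cell-free radioligand displacement on receptor from human neuroepithelioma cells; 2 h after dosing, filter-based scintillation counting. Primary screen in duplicate at 25 uM, actives retested in concentration series; loss of signal vs DMSO baseline.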
# [19] = molecular target: guinea pig Leukotriene D4 Receptor (LTD4), CYSLTR1 (gene 100135514) (UniProt Q2NNR5); assay: NVS_GPCR_gLTD4: NovaScreen (NVS) G Protein-Coupled Receptor Assay for guinea pig Leukotriene D4 Receptor (LTD4) (AID 2283248)
# Chain of guinea pig Leukotriene D4 Receptor (LTD4), CYSLTR1 (gene 100135514) (Q2NNR5 whole entry, looked up): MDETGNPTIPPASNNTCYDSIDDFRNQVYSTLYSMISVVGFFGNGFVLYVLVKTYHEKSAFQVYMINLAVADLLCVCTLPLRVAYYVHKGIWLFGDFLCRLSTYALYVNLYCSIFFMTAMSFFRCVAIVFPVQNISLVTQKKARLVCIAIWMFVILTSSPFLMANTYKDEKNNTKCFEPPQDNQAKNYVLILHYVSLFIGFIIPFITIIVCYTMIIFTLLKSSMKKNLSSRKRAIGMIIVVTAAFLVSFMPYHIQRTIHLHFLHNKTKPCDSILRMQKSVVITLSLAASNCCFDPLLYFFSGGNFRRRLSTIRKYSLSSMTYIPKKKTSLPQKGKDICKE
# How it was run: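 Radioligand displacement on guinea pig lung membranes, 1 h incubation, filtration and scintillation counting; DMSO as negative control. Duplicate 25 uM primary screen, then singleton concentration-response up to 50 uM.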
# [20] = molecular target: human SRC Proto-Oncogene, Non-receptor Tyrosine Kinase (SRC), SRC (gene 6714) (UniProt P12931); assay: NVS_ENZ_hSRC: NovaScreen (NVS) Enzymatic Assay for human SRC Proto-Oncogene, Non-receptor Tyrosine Kinase (SRC) (AID 2283223)
# How it was run: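 Cell-free kinase activity assay with fluorescent substrate, product separated by electrophoretic mobility shift, read 1 h after dosing. Duplicate single point at 25 uM, then concentration-response up to 50 uM; loss of signal versus DMSO.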
structure (smiles),measurement,setting,value
CC(C)(O)CCc1ccccc1,outcome,[1],inactive
CC/C(=C(\c1ccccc1)c1ccc(OCCN(C)C)cc1)c1ccccc1,outcome,[2],inactive
same,outcome,[3],inactive
same,outcome,[4],inactive
same,AC50,[5],22.9 µM (active)
same,AC50,[6],19.1 µM (active)
same,AC50,[7],6.95 µM (active)
same,outcome,[8],inactive
same,AC50,[9],6.32 µM (active)
same,AC50,[10],4.89 µM (active)
same,AC50,[11],9.54 µM (active)
CCCCCCCCCCCCS,AC50,[1],25 µM (active)
O=C(c1ccc(OCCN2CCCCC2)cc1)c1c(-c2ccc(O)cc2)sc2cc(O)ccc12,AC50,[12],17.8 µM (active)
same,AC50,[2],17.4 µM (active)
same,AC50,[13],25 µM (active)
same,AC50,[3],10.3 µM (active)
same,AC50,[14],3.07 µM (active)
same,AC50,[4],1.02 µM (active)
same,AC50,[6],5.18 µM (active)
same,AC50,[7],3.5 µM (active)
same,AC50,[8],508 nM (active)
same,AC50,[9],3.57 µM (active)
same,outcome,[15],inactive
same,AC50,[10],2.27 µM (active)
same,AC50,[16],6.13 µM (active)
same,AC50,[17],9.52 µM (active)
same,AC50,[18],10.5 µM (active)
same,AC50,[11],2.78 µM (active)
CC1=CC(C)C(C=O)C(C)C1 (stereo not given) (tested in a mixture with another compound),outcome,[19],inactive
Cc1cc(N)n(-c2ccccc2)n1,outcome,[1],inactive
O=C1OC2(c3ccc(O)cc3Oc3cc(O)ccc32)c2ccccc21,AC50,[1],18.2 µM (active)
same,outcome,[19],inactive
same,outcome,[8],inactive
C[C@]12CC[C@@H]3c4ccc(O)cc4CC[C@H]3[C@@H]1CC[C@@H]2O,outcome,[2],inactive
CC(=O)CCC=C(C)CCC=C(C)C,AC50,[1],43.3 µM (active)
O=[N+]([O-])c1cc(N(CCO)CCO)ccc1NCCO,outcome,[19],inactive
O=C1OCc2ccccc21,outcome,[16],inactive
c1ccc(Sc2ccccc2)cc1,outcome,[1],inactive
O=S1(=O)CC(Cl)(Cl)C(Cl)(Cl)C1,outcome,[8],inactive
Cc1ccc(C(C)(C)O)cc1,outcome,[1],inactive
COc1ccc(C(C)=O)cc1,outcome,[15],inactive
CC(O)COCC(C)O (stereo not given),outcome,[1],inactive
COc1ccccc1NC(=O)CC(C)=O,AC50,[1],14.6 µM (active)
CC(=O)c1ccc(C)cc1,outcome,[1],inactive
C=CCOCC(O)CO (stereo not given),AC50,[1],25 µM (active)
C#C[C@]1(O)CC[C@H]2[C@@H]3CCc4cc(O)ccc4[C@H]3CC[C@@]21C,AC50,[20],38.4 µM (active)
same,outcome,[19],inactive
same,AC50,[16],6.76 µM (active)
CCCCCC1C(=O)CCC1CC(=O)OC (stereo not given),outcome,[8],inactive
Cc1cc(O)c(C)c(C)c1O,outcome,[8],inactive
